Test results published in PMC6664820, “Novel natural and synthetic inhibitors of solute carriers SGLT1 and SGLT2” (Pharmacology Research & Perspectives, 2019).
Out of some 1,900 compounds screened, about 40 (2%) showed an effect of 50% or more. This is one part of a sample in which strong results are shown more often than they occur.

target: human SGLT1 (hSGLT1) (human, UniProt P13866); experiment: primary screen, percent of control activity; higher = less effect of the substance; design: single well; settings: 50 µM
Sequence (P13866 whole entry, looked up): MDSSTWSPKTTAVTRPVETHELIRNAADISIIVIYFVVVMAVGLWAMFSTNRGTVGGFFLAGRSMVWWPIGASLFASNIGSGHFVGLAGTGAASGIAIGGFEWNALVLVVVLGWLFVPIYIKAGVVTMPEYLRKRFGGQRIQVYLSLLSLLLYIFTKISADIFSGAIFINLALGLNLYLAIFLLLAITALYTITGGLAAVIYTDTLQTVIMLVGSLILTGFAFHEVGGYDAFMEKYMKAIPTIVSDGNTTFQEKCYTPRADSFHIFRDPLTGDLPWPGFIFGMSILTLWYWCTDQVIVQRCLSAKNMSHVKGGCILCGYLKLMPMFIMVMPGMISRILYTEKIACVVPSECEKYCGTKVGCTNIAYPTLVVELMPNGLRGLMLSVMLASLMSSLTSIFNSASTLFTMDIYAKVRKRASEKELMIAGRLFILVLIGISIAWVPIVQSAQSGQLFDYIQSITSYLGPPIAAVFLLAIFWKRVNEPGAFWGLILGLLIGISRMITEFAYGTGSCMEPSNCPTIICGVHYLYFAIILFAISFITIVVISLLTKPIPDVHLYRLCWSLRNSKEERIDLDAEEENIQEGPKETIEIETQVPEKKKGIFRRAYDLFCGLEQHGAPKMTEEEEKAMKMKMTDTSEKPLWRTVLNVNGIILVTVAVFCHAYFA
Experimental: Two days before the assay, CHO‐wild type and CHO‐hSGLT1 cells were seeded in maintenance medium at 25 000 cells/well in clear‐bottom black 96‐well cell culture plates. Before the assay, cells were washed 3 times with 150 μL/well D‐glucose free DMEM with 0.3% (w/v) BSA. Library compounds at 50 μmol/L (singlicate) prepared in D‐glucose free DMEM with 160 μmol/L 1‐NBD‐glucose and 0.3% (w/v) BSA and negative controls (triplicate) were added at 100 μL/well and placed in a humidified incubator at 37°C with 5% CO2 for 90 minutes. Next, cells were washed 3 times with DMEM with 0.3% (w/v) BSA (150 μL/well). Care was taken to remove all medium after the last wash. Finally, 1‐NBD‐glucose was extracted from the cells by adding 10 μL/well isopropanol and orbital shaking for 5 minutes at 600 rpm, followed by incubation in the dark for 30 minutes. Fluorescence was measured on a Tecan Infinite M200 Microplate Reader (Tecan, Männedorf, Switzerland) with excitation at 445 nm and emission at 525 nm. The amount of 1‐NBD‐glucose taken up by the CHO‐wild type or CHO‐hSGLT1 cells in the presence or absence of test compounds was interpolated from 1‐NBD‐glucose calibration standards. The background uptake by CHO‐wild type was subtracted from the uptake by CHO‐hSGLT1. Background corrected uptake with test compound was expressed as a percentage of corrected uptake without test compound.

Going from `O=P(O)(O)O.c1ccc(CN(CC2=NCCN2)c2ccccc2)cc1` to `CC(C)COCC(CN(Cc1ccccc1)c1ccccc1)N1CCCC1.Cl` (centres unmarked), the “NORMALIZED SGLT1 ACTIVITY (%)” value falls from 87% to 48%.

Going from `COc1cc2ccc(=O)oc2c(O)c1O` to `CC1(C)Oc2ccc3ccc(=O)oc3c2CC1O` (centres unmarked), the “NORMALIZED SGLT1 ACTIVITY (%)” value rises from 142% to 159%.

First: CCCn1c(=O)c2nc(C3CCCC3)[nH]c2n(CCC)c1=O
Second: CO/N=C1\CN(c2nc3c(cc2F)c(=O)c(C(=O)O)cn3C2CC2)CC1CN.CS(=O)(=O)O (centres unmarked)
The “NORMALIZED SGLT1 ACTIVITY (%)” value of the first is higher: 180% for the first, 157% for the second.

First: COc1cc(S(C)=O)ccc1-c1nc2cccnc2[nH]1 (centres unmarked)
Second: COc1ccc2cc([C@H](C)CO)ccc2c1
The “NORMALIZED SGLT1 ACTIVITY (%)” value of the first is higher: 237% for the first, 111% for the second.

Compared with `CC1(C)S[C@@H]2[C@H](NC(=O)Cc3ccccc3)C(=O)N2[C@H]1C(=O)[O-].[K+]`, `CC(=O)OCC1=C(C(=O)[O-])N2C(=O)[C@@H](NC(=O)Cc3cccs3)[C@H]2SC1.[Na+]` is higher in “NORMALIZED SGLT1 ACTIVITY (%)” value: 115% for the first, 140% for the second.

Going from `CC1(C)CC[C@]2(C(=O)O)CC[C@]3(C)C(=CCC4[C@@]5(C)CC[C@@H](O)C(C)(C)C5CC[C@]43C)C2C1` (some centres unmarked) to `CC1(C)CC[C@]2(C)CC[C@]3(C)C(=CCC4[C@@]5(C)CC[C@H](O)C(C)(C)C5CC[C@]43C)C2C1` (some centres unmarked), the “NORMALIZED SGLT1 ACTIVITY (%)” value falls from 133% to 91%.

Going from `CC1(C)CC[C@@]2(C(=O)O)C(C1)C1=CCC3[C@@]4(C)CC[C@H](O)C(C)(C)C4CC[C@@]3(C)[C@]1(C)C[C@@H]2O` (some centres unmarked) to `CC(=O)Oc1cc2c(c(C)c1OC(C)=O)CC1OC13[C@@]2(C)CC[C@@]1(C)C2C[C@](C)(C(=O)O)CC[C@]2(C)CC[C@]31C` (some centres unmarked), the “NORMALIZED SGLT1 ACTIVITY (%)” value rises from -6% to 204%.

Going from `Cl.O=C(O)C1=CCNCC1` to `O=C(O)c1cc(O)ccc1O`, the “NORMALIZED SGLT1 ACTIVITY (%)” value rises from 111% to 145%.

Compared with `CC(C)[N+]1(C)C2CC[C@@H]1C[C@@H](OC(=O)C(CO)c1ccccc1)C2.[Br-]` (some centres unmarked), `Cl.OC(CCN1CCCC1)(c1ccccc1)C1CCCCC1` (centres unmarked) is lower in “NORMALIZED SGLT1 ACTIVITY (%)” value: 83% for the first, 45% for the second.

Going from `Cl.OC(CCN1CCCCC1)(c1ccccc1)C1CCCCC1` (centres unmarked) to `CS(=O)(=O)O.OC(CCN1CCCCC1)(c1ccccc1)c1ccccc1`, the “NORMALIZED SGLT1 ACTIVITY (%)” value rises from 69% to 101%.

First: CN(C)C(=O)Oc1ccc[n+](C)c1.[Br-]
Second: C/C=C(\C)C(=O)O[C@@H]1c2c(ccc3ccc(=O)oc23)OC(C)(C)[C@@H]1OC(C)=O
The “NORMALIZED SGLT1 ACTIVITY (%)” value of the first is higher: 105% for the first, 5% for the second.

Going from `NC(Cc1c[nH]cn1)C(=O)Nc1ccc2ccccc2c1` (centres unmarked) to `Cl.N=C(N)NC(=N)Nc1ccccc1`, the “NORMALIZED SGLT1 ACTIVITY (%)” value falls from 153% to 136%.

Compared with `C[C@H]1CC2C3CCC4=CC(=O)C=C[C@]4(C)[C@@]3(F)[C@@H](O)C[C@]2(C)[C@@]1(O)C(=O)CO` (some centres unmarked), `CCC(C)(C)C(=O)O[C@H]1C[C@@H](C)C=C2C=C[C@H](C)[C@H](CC[C@@H]3C[C@@H](O)CC(=O)O3)[C@H]21` is lower in “NORMALIZED SGLT1 ACTIVITY (%)” value: 241% for the first, 96% for the second.

First: CCOP(=S)(OCC)Oc1ccc2c(C)c(Cl)c(=O)oc2c1
Second: CCOP(=S)(OCC)Oc1nc(Cl)c(Cl)cc1Cl
The “NORMALIZED SGLT1 ACTIVITY (%)” value of the first is higher: 118% for the first, 35% for the second.

First: CCOP(=S)(OCC)Oc1cc(C)nc(C(C)C)n1
Second: CC(=O)O[C@@H]1c2c(ccc3ccc(=O)oc23)OC(C)(C)[C@@H]1OC(=O)CC(C)C
The “NORMALIZED SGLT1 ACTIVITY (%)” value of the first is higher: 107% for the first, 51% for the second.

Compared with `O=C(O)c1cc(O)c(=O)c2c(O)c(O)ccc2c1`, `COc1ccc(CCC(=O)c2c(O)cc(O[C@@H]3O[C@H](CO)C(O)[C@H](O)C3O[C@@H]3O[C@@H](C)[C@H](O)[C@@H](O)[C@H]3O)cc2O)cc1O` (some centres unmarked) is higher in “NORMALIZED SGLT1 ACTIVITY (%)” value: 141% for the first, 143% for the second.

Compared with `CC[C@H](C)[C@H](N)C(=O)N1CCC[C@H]1C(=O)N[C@H](C(=O)O)[C@@H](C)CC`, `CC(C)NC(=N)NC(=N)Nc1ccc(Cl)cc1.Cl` is higher in “NORMALIZED SGLT1 ACTIVITY (%)” value: 98% for the first, 130% for the second.

Compared with `Cl.Cl.N=C(NCCCCCCNC(=N)NC(=N)Nc1ccc(Cl)cc1)NC(=N)Nc1ccc(Cl)cc1`, `Clc1ccc(C(c2ccc(Cl)cc2)C(Cl)(Cl)Cl)cc1` is higher in “NORMALIZED SGLT1 ACTIVITY (%)” value: 25% for the first, 86% for the second.

Compared with `CC1(C)NC(=O)N(c2ccc([N+](=O)[O-])c(C(F)(F)F)c2)C1=O`, `O=C1CN(/N=C/c2ccc(-c3ccc([N+](=O)[O-])cc3)o2)C(=O)[N-]1.[Na+]` is lower in “NORMALIZED SGLT1 ACTIVITY (%)” value: 222% for the first, 103% for the second.

Compared with `O=C(/C=C/C=C/c1ccc2c(c1)OCO2)N1CCCCC1`, `COC(=O)[C@H]1[C@H]2C[C@H]3c4[nH]c5cc(OC)ccc5c4CCN3C[C@H]2C[C@@H](OC(=O)c2cc(OC)c(OC)c(OC)c2)[C@@H]1OC` is higher in “NORMALIZED SGLT1 ACTIVITY (%)” value: 87% for the first, 345% for the second.

Going from `COc1ccc(-c2cc(=O)c3c(O)cc(O[C@H]4O[C@H](CO[C@@H]5O[C@@H](C)[C@H](O)[C@@H](O)[C@H]5O)[C@@H](O)[C@H](O)[C@H]4O)cc3o2)cc1` to `COc1ccc(C(c2ccc(OC)cc2)C(Cl)(Cl)Cl)cc1`, the “NORMALIZED SGLT1 ACTIVITY (%)” value falls from 121% to 42%.

First: C#CCCCCCCCCCCCC(O)CC(O)COC(C)=O.C=CCCCCCCCCCCCC(O)CC(O)COC(C)=O (centres unmarked)
Second: CC1=C(/C=C/C(C)=C/C=C/C(C)=C/C=C/C=C(C)/C=C/C=C(C)/C=C/C(=O)[C@]2(C)C[C@@H](O)CC2(C)C)C(C)(C)C[C@H](O)C1
The “NORMALIZED SGLT1 ACTIVITY (%)” value of the first is higher: 197% for the first, 103% for the second.
